Screening data: PubChem BioAssay, The Scripps Research Institute Molecular Screening Center
MITF inh – MITF inhibitors, primary screen, biochemical, AlphaScreen, human; Microphthalmia-associated transcription factor (Homo sapiens), O75030; AlphaScreen MITF homodimerization, bead proximity signal; inhibition, % at 2.6 µM; hit rate 0.91% among 650,000; in the data active = inhibition above about 50%
Target sequence (O75030 whole entry, looked up): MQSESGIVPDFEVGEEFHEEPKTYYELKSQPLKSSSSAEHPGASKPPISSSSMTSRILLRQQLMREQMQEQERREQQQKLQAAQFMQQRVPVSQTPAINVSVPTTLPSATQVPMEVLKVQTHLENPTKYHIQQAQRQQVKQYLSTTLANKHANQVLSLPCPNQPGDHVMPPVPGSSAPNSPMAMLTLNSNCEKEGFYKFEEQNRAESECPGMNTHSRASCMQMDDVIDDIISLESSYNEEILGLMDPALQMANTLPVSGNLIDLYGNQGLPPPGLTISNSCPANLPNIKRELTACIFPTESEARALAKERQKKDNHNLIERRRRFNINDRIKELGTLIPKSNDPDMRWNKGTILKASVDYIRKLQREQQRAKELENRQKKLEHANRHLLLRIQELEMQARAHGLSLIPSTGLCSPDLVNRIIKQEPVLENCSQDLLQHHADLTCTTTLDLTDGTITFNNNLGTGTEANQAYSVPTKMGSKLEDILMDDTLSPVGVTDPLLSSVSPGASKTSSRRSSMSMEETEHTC
FBW7 activator – FBW7 E3 ligase activators, primary screen, biochemical, AlphaScreen, human | normalized activity (activation), % at 26.1 µM | hit rate 0.13% among 650,000 | F-box/WD repeat-containing protein 7 (Homo sapiens), Q969H0 | AID 1259310, 2017 | AlphaScreen FBW7–phospho-cyclin E peptide binding, activator screen; in the data active = normalized activity above about 1.9%;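 also: purified mutant Fbw7 with reduced substrate affinity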
GPR151 activ – activators of human GPR151, primary screen, cell-based, PathHunter beta-arrestin, luminescence | G-protein coupled receptor 151 (Homo sapiens), Q8TDV0 | PathHunter beta-arrestin GPR151 cells | activation, % at 11.2 µM | hit rate 1% among 650,000 | AID 1508602, 2020; in the data active = activation above about 4.9%
TEAD-YAP inh – TEAD-YAP interaction inhibition, primary screen, TEAD-YAP interaction inhibitor project, luminescence, HEK-TIYL cells. inhibition, % at 9.12 µM. TEAD-Gal4/YAP UAS-luciferase luminescence. hit rate 1.4% among 640,000; in the data active = inhibition above about 32%
GPR151 confirm – GPR151 activators, triplicate retest, confirmation, cell-based, PathHunter beta-arrestin, luminescence; GPR151 PathHunter beta-arrestin cells, 90 min; % of EA-reagent control over plate median; 6,700 tested, under 10 active; activation, % at 11.2 µM; shares compounds with GPR151 activ; AID 1508609, 2020;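 active = mean percent activation across replicates above the confirmation screen cutoff of 4.91%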
GPR119 ag – GPR119 activators in beta-arrestin cells, counter-screen for GPR151 activator project, cell-based, PathHunter beta-arrestin, luminescence, triplicate. shares compounds with GPR151 activ. 90 min; 0 = compound-well median, 100 = enzyme-acceptor control. activation, % at 11.2 µM. hit rate 0.3% among 6,700;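 active = mean percent activation in the counterscreen above 29.09%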;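 also: counterscreen on off-target GPR119 to flag nonselective hits from the GPR151 activator screen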
Large screens that a line does not name were inactive (follow-up assays come after a bar, where shown); ! = not confirmed by another sample. The list is not random: actives were taken first. Their share in the collection is about 3.5%.

COc1ccc(C(=O)O/N=C(\N)c2ccccn2)cc1OC	none
CCOC(=O)N1CCC(N2Cc3cccc(C(=O)Nc4ccc(C(C)=O)cc4)c3C2=O)CC1	none
O=c1oc2ccccc2cc1-c1nnc(Nc2cc(C(F)(F)F)ccc2Cl)s1	none
COc1ccc(-c2nc(Nc3ccc(N4CCOCC4)cc3)c3ncn(Cc4ccc(C(F)(F)F)cc4)c3n2)cc1	GPR151 activ 11.6 | GPR151 confirm inactive | GPR119 ag inactive
CCC(=O)c1ccc(OCC(O)CN(CCO)CCO)cc1 (stereo not drawn)	none
O=C1CNC(=S)N1c1cccc(C(F)(F)F)c1	none
Cc1ccc(CSc2ccc(C(=O)N3CCCC3)cc2[N+](=O)[O-])cc1	none
Cn1cc(CN2CCCC(CNS(=O)(=O)c3cccc4cccnc34)C2)cn1 (stereo not drawn)	GPR151 activ 8.1 | GPR151 confirm inactive | GPR119 ag inactive
Cc1ccc(C(=O)NCc2ccc(Cl)cc2)o1	GPR151 activ 7.7 | GPR151 confirm inactive | GPR119 ag inactive
COc1ccc(CSc2ccc(S(=O)(=O)N3CCc4ccccc43)cc2C(=O)NCc2cccc(Cl)c2)cc1	none
COc1cc(C2C(C(=O)OCc3ccccc3)=C(C)NC3=C2C(=O)CCC3)ccc1O (stereo not drawn)	GPR151 activ 5.5 | GPR151 confirm inactive | GPR119 ag inactive
COc1cc(C2CC(=O)Nc3cc(C)c(C)cc32)cc(OC)c1OC (stereo not drawn)	GPR151 activ 13, TEAD-YAP inh 49 | GPR151 confirm inactive | GPR119 ag inactive
COc1cc(/C=C(\NC(=O)c2ccccc2)C(=O)N2CC3CC(C2)c2cccc(=O)n2C3)cc2c1OCO2 (stereo not drawn)	none
Cc1ccc(-c2nnc(Nc3ccc(Br)cc3)c3ccccc23)cc1S(=O)(=O)N1CCOCC1	GPR151 activ 5.0 | GPR151 confirm inactive | GPR119 ag inactive
C=Cc1ccc(Cn2c(C)c(CNCCC3=CCCCC3)c(C(=O)O)c2C)cc1	GPR151 activ 6.3 | GPR151 confirm inactive | GPR119 ag inactive
O=C(NCc1ccccc1Cl)c1c(O)c2ccccc2[nH]c1=O	GPR151 activ 5.0 | GPR151 confirm inactive | GPR119 ag inactive
Cc1ccc(NC(=O)c2cc3c(=O)n4ccccc4nc3n2C)cc1F	GPR151 activ 5.6 | GPR151 confirm inactive | GPR119 ag inactive
COc1ccc(C(=O)CC2(O)C(=O)N(C(C)C)c3ccccc32)cc1 (stereo not drawn)	GPR151 activ 12 | GPR151 confirm inactive | GPR119 ag inactive
O=C(OCc1ccccc1)c1ccc(OC(=O)c2cc3ccccc3oc2=O)cc1	GPR151 activ 6.6 | GPR151 confirm inactive | GPR119 ag inactive
Cc1nc2sc(C(c3ccc([N+](=O)[O-])cc3)N3CCC(C(N)=O)CC3)c(O)n2n1 (stereo not drawn)	none
CCN(CC)c1ccc(/C=N/NC(=O)c2nnn(-c3nonc3N)c2CN(C)C)c(O)c1	none
C/C(CC(=O)Nc1cccc2c1CCCC2)=N\NC(=O)c1cccc(O)c1	none
COc1ccc(CCNc2nc(N3CCCC3CO)nc3c2ncn3-c2ccccc2)cc1 (stereo not drawn)	none
Cc1ccccc1CNC(=O)C(=O)NCc1ccc2c(c1)OCO2	GPR151 activ 5.4 | GPR151 confirm inactive | GPR119 ag inactive
Clc1ccc(-n2cc(-c3ccccc3)c3c(NCc4ccccc4)ncnc32)cc1	none
Cc1cc(NCc2nc3ccccc3[nH]2)nc(-c2ccc(C(=O)NC3CC3)cc2)n1	GPR151 activ 5.1 | GPR151 confirm inactive | GPR119 ag inactive
COc1ccc(C[C@@H]2NC(=O)[C@H]3CN(C(=O)c4cc(Cl)cc(Cl)c4)CCN3C2=O)cc1	GPR151 activ 7.4 | GPR151 confirm inactive | GPR119 ag inactive
Cc1cccc(C(=O)Nc2sc3c(c2C(=O)N2CCCCCC2)CCC3)c1	none
Cc1cc2c(cc3c(=O)n(CC(=O)NCCCN4CCCC(C)C4)nc(C)n32)s1 (stereo not drawn)	GPR151 activ 7.7 | GPR151 confirm inactive | GPR119 ag inactive
COc1cc(Nc2nc(NCc3cccnc3)nc3c2ncn3CCN2CCCC2=O)cc(OC)c1OC	GPR151 activ 5.0 | GPR151 confirm inactive | GPR119 ag inactive
